Measured values reported in PubChem BioAssay AID1159580 (chemical genetic matrix, 2015).
In all, about 5,500 compounds went through this assay and about 2,000 (36%) were called active. Another 18% or so got no clear call; they are omitted. The list shows a part of the results. Unmarked numbers belong to inactive results. No stated cut-off is given here; in the data, active means normalized growth mostly below about 0.91 (no sharp cut-off); inconclusive means no clear call, values can overlap the other calls; inactive means mostly above about 0.92.

Test: chemical genetic growth profiling, strain panel (AID 1159580);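 further: tested at 20 µM; growth read once vehicle control cultures reached saturation at 30 °C; 1 = growth at the plate median or of vehicle wells; lower values mean less growth of the strain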
Conditions: S. cerevisiae deletion strains, growth OD

## N#Cc1c2ccccc2nc2ccccc12
Locus YAR019C, strain CDC15, active compounds read low
  normalized growth: 0.818 (active)
Locus YBL105C, strain PKC1, active compounds read low
  normalized growth: 0.834 (active)
Locus YBR135W, strain CKS1, active compounds read low
  normalized growth: 0.808 (active)
Locus YBR136W, strain MEC1, active compounds read low
  normalized growth: 0.827 (active)
Locus YBR160W, strain CDC28, active compounds read low
  normalized growth: 0.823 (active)
Locus YDL017W, strain CDC7, active compounds read low
  normalized growth: 0.834 (active)
Locus YDL028C, strain MPS1, active compounds read low
  normalized growth: 0.825 (active)
Locus YDL101C, strain DUN1, active compounds read low
  normalized growth: 0.832 (active)
Locus YDL108W, strain KIN28, active compounds read low
  normalized growth: 0.826 (active)
Locus YDL132W, strain cdc53, active compounds read low
  normalized growth: 0.885
Locus YDL214C, strain PRR2, active compounds read low
  normalized growth: 0.743
Locus YDR052C, strain DBF4, active compounds read low
  normalized growth: 0.829 (active)
Locus YDR054C, strain cdc34, active compounds read low
  normalized growth: 0.781 (active)
Locus YDR226W, strain ADK1, active compounds read low
  normalized growth: 0.825 (active)
Locus YDR477W, strain SNF1, active compounds read low
  normalized growth: 0.678 (active)
Locus YER123W, strain YCK3, active compounds read low
  normalized growth: 0.678
Locus YER133W, strain GLC7, active compounds read low
  normalized growth: 0.717 (active)
Locus YFL009W, strain cdc4, active compounds read low
  normalized growth: 0.813 (active)
Locus YFL029C, strain CAK1, active compounds read low
  normalized growth: 0.813 (active)
Locus YFR003C, strain YPI1, active compounds read low
  normalized growth: 0.831 (active)
Locus YFR019W, strain FAB1, active compounds read low
  normalized growth: 0.844
Locus YFR028C, strain CDC14, active compounds read low
  normalized growth: 0.832 (active)
Locus YGR040W, strain KSS1, active compounds read low
  normalized growth: 0.716
Locus YGR052W, strain FMP48, active compounds read low
  normalized growth: 0.736
Locus YGR092W, strain DBF2, active compounds read low
  normalized growth: 0.196 (active)
Locus YHR030C, strain SLT2, active compounds read low
  normalized growth: 0.693 (active)
Locus YHR079C, strain IRE1, active compounds read low
  normalized growth: 0.599
Locus YHR082C, strain KSP1, active compounds read low
  normalized growth: 0.72
Locus YHR205W, strain SCH9, active compounds read low
  normalized growth: 0.807
Locus YIL147C, strain SLN1, active compounds read low
  normalized growth: 0.822 (active)
Locus YJL095W, strain BCK1, active compounds read low
  normalized growth: 0.561
Locus YJL128C, strain PBS2, active compounds read low
  normalized growth: 0.87
Locus YJL157C, strain FAR1, active compounds read low
  normalized growth: 0.675 (active)
Locus YJR016C, strain ILV3, active compounds read low
  normalized growth: 0.816 (active)
Locus YJR066W, strain TOR1 (second series), active compounds read low
  normalized growth: 0.728
Locus YJR066W, strain TOR1, active compounds read low
  normalized growth: 0.615
Locus YKL048C, strain ELM1, active compounds read low
  normalized growth: 0.746 (active)
Locus YKL067W, strain YNK1, active compounds read low
  normalized growth: 0.744
Locus YKL101W, strain HSL1, active compounds read low
  normalized growth: 0.761
Locus YKL193C, strain SDS22, active compounds read low
  normalized growth: 0.803 (active)
Locus YKL203C, strain TOR2, active compounds read low
  normalized growth: 0.693 (active)
Locus YLR113W, strain HOG1, active compounds read low
  normalized growth: 0.638 (active)
Locus YLR133W, strain CKI1, active compounds read low
  normalized growth: 0.737
Locus YLR403W, strain SFP1, active compounds read low
  normalized growth: 0.605 (active)
Locus YML070W, strain DAK1, active compounds read low
  normalized growth: 0.726
Locus YMR001C, strain CDC5, active compounds read low
  normalized growth: 0.818 (active)
Locus YMR205C, strain PFK2 (second series), active compounds read low
  normalized growth: 0.761
Locus YMR277W, strain FCP1, active compounds read low
  normalized growth: 0.817 (active)
Locus YNL006W, strain LST8, active compounds read low
  normalized growth: 0.829 (active)
Locus YNL020C, strain ARK1, active compounds read low
  normalized growth: 0.717
Locus YNL161W, strain CBK1, active compounds read low
  normalized growth: 0.823 (active)
Locus YNL183C, strain NPR1, active compounds read low
  normalized growth: 0.584
Locus YNL207W, strain RIO2, active compounds read low
  normalized growth: 0.822 (active)
Locus YNL222W, strain SSU72, active compounds read low
  normalized growth: 0.825 (active)
Locus YNL307C, strain MCK1 (second series), active compounds read low
  normalized growth: 0.649
Locus YOL078W, strain AVO1, active compounds read low
  normalized growth: 0.803 (active)
Locus YOL136C, strain PFK27, active compounds read low
  normalized growth: 0.742
Locus YOR061W, strain CKA2, active compounds read low
  normalized growth: 0.677 (active)
Locus YOR119C, strain RIO1, active compounds read low
  normalized growth: 0.749
Locus YOR231W, strain MKK1, active compounds read low
  normalized growth: 0.587
Locus YOR329C, strain SCD5, active compounds read low
  normalized growth: 0.829 (active)
Locus YPL031C, strain PHO85, active compounds read low
  normalized growth: 0.616 (active)
Locus YPL153C, strain RAD53, active compounds read low
  normalized growth: 0.659 (active)
Locus YPL204W, strain HRR25, active compounds read low
  normalized growth: 0.693
Locus YPL209C, strain IPL1, active compounds read low
  normalized growth: 0.833 (active)
Locus YPL256C, strain CLN2, active compounds read low
  normalized growth: 0.708 (active)
Locus YPR025C, strain CCL1, active compounds read low
  normalized growth: 0.82 (active)
Locus YPR106W, strain ISR1, active compounds read low
  normalized growth: 0.862 (active)
Locus YPR111W, strain DBF20, active compounds read low
  normalized growth: 0.843 (active)
Strain NNK1, active compounds read low
  normalized growth: 0.846 (active)
Strain TSCII, active compounds read low
  normalized growth: 0.811 (active)

## NO
Locus YAL013W, strain DEP1, active compounds read low
  normalized growth: 0.994
Locus YAL040C, strain CLN3, active compounds read low
  normalized growth: 0.946
Locus YCL061C, strain MRC1 (second series), active compounds read low
  normalized growth: 1.01
Locus YDR363W, strain ESC2, active compounds read low
  normalized growth: 0.997
Locus YER002W, strain NOP16, active compounds read low
  normalized growth: 1.01
Locus YGR229C, strain SMI1, active compounds read low
  normalized growth: 1.1
Locus YJR075W, strain HOC1, active compounds read low
  normalized growth: 1.02
Locus YMR263W, strain SAP30, active compounds read low
  normalized growth: 1.01
Locus YMR307W, strain GAS1, active compounds read low
  normalized growth: 1.02
Locus YNL128W, strain TEP1, active compounds read low
  normalized growth: 0.998
Locus YNL153C, strain GIM3, active compounds read low
  normalized growth: 0.988
Locus YNL175C, strain NOP13, active compounds read low
  normalized growth: 1.01
Locus YNL197C, strain WHI3, active compounds read low
  normalized growth: 0.976
Locus YNL224C, strain SQS1, active compounds read low
  normalized growth: 1
Locus YOR083W, strain WHI5 (second series), active compounds read low
  normalized growth: 0.946
Locus YPL055C, strain LGE1, active compounds read low
  normalized growth: 1.01
Locus YPL241C, strain CIN2, active compounds read low
  normalized growth: 1
